Screening data (PubChem BioAssay)
Most compounds without a hit are left out; they make up all but 4.6% or so of the library.
hcDAF-12 act: activates DAF-12 receptor from parasite H. contortus; activation, % at 6.8 µM; 1.4% of 370,000 active; HEK293 hcDAF-12 lit1-tk-luc reporter, luminescence; 0% DMSO, 100% Δ7-dafachronic acid; AID 652067;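 active = activation above the mean of all tested compounds plus 3 SD, cut at about 5.5% in these data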
ssDAF12 agonist: activates DAF-12 receptor from parasite S. stercoralis; HEK293 ssDAF-12/GRIP1 lit1-tk-luc reporter, luminescence; % of 3 µM dafachronic acid response; activation, % at 6.8 µM; 1% of 370,000 active;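 active = activation above the mean over all tested compounds plus 3 SD, cut at about 0.9% in these data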
DAX1 inh-1: blocks DAX1 repression of SF-1 activated StAR promoter. 1.1% of 370,000 active. inhibition, % at 6.8 µM. AID 652010. HEK293T StAR-luciferase reporter, SF-1/DAX-1 repression relief;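 active = inhibition above the mean over all tested compounds plus 3 SD, cut at about 3.6% in these data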;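 note: higher inhibition means more luminescence from relief of DAX-1 repression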
hgDAF-12 ag: hgDAF-12 agonism, primary luciferase screen; HEK293 GAL4-hgDAF12 UAS-luciferase reporter, agonist luminescence; normalized to butyrate control; 1.8% of 370,000 active; activation, % at 6.8 µM;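 active = activation above a cutoff set at the mean of all screened compounds plus 3 SD, cut at about 10% in these data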
DAX1 inh-2: inhibitors of human orphan nuclear receptor DAX1 (NR0B1); inhibition, % at 6.75 µM; AID 504766; HEK293 Gal4-DAX1 luciferase reporter, luminescence; 0.99% of 340,000 active; P51843;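 active = inhibition above the mean over all tested compounds plus 3 SD, cut at about 4.2% in these data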;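 note: inhibition shows as a rise in luminescence from relieved DAX1 repression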
Wee1 degr inh: blocks degradation of human Wee1 kinase; 1.2% of 220,000 active; reporter increase, % at 5 µM; AID 1321; P30291; HeLa Luc-Wee1K328M stability, luciferase luminescence; 100% = proteasome inhibitor MG132 effect;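 active = activation above the mean of all tested compounds plus 3 SD, set per screening run, cut at about 8.8% in these data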;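 note: cells exposed to compound for 20 h before luminescence read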
Target sequence (P30291 whole entry K328M): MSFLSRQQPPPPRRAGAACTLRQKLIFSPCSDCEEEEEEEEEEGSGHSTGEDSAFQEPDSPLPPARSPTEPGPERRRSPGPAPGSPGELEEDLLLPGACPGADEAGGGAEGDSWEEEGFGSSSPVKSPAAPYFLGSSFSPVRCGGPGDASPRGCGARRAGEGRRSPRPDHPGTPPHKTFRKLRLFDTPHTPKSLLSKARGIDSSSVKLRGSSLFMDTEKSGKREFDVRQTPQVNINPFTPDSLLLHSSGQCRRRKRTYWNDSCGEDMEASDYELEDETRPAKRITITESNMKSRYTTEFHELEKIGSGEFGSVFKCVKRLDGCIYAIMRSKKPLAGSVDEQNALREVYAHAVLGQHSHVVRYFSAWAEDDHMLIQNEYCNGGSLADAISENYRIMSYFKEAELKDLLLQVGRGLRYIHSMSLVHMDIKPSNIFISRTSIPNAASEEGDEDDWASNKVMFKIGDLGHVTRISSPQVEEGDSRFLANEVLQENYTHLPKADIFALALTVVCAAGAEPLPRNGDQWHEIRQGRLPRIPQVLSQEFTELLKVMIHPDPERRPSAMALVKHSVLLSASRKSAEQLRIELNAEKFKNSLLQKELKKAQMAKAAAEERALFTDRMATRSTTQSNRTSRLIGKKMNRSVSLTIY
DAX1 inh confirm: NR0B1 (human) inhibition, confirmation | AID 652134 | HEK293T StAR-promoter luciferase reporter, SF-1/DAX-1 repression | 87% of 2,400 active | inhibition, % at 6.8 µM | shares compounds with DAX1 inh-1;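 active = inhibition above the average of every tested compound plus 3 SD, cut at about 3.8% in these data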;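 note: active compounds raise luminescence by relieving repression of the StAR reporter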
SF1 AF2mut Luc: counter-screen for DAX1 inhibitors: nonselective inhibitors with SF-1 AF2 mutant | shares compounds with DAX1 inh-1 | HEK293 StAR-luciferase, luminescence | inhibition, % at 6.8 µM | 78% of 2,400 active | AID 652136;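 active = inhibition above the mean of all tested compounds plus 3 SD, cut at about 3% in these data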
LXR ag: activates human LXR-beta, counter-screen for hcDAF-12 agonists. AID 743027. 3,400 tested, under 10 active. HEK293 Gal4-LXR tk-luc reporter, luminescence, 24 h; normalized: DMSO 0%, positive control 100%. activation, % at 6.8 µM. shares compounds with hcDAF-12 act;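 active = mean percent activation of the reporter above a cutoff set as the average over tested compounds plus their standard deviation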
hcDAF12 conf: confirmation of H. contortus DAF-12 agonists | HEK293 hcDAF-12 lit1-tk-luc reporter, luminescence; % of Δ7-dafachronic acid response | activation, % at 6.8 µM | AID 743032 | shares compounds with hcDAF-12 act | 61% of 3,400 active;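 active = mean activation across triplicate tests above the threshold derived from the earlier primary screen, cut at about 5.5% in these data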
hgDAF12 ag: confirmation of H. glycines DAF-12 agonists; HEK293 GAL4-hgDAF12 luciferase reporter, agonist mode; percent of butyrate response; activation, % at 6.8 µM; shares compounds with hgDAF-12 ag; AID 743050; 80% of 3,300 active;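 active = mean activation over triplicate wells above the hit cutoff derived from the earlier primary screen, cut at about 11% in these data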
LXRb DAF12 ctr: LXR-beta agonism as DAF-12 counter-screen. shares compounds with hgDAF-12 ag. HEK293 Gal4-LXR luciferase reporter, 24 h. activation, % at 6.8 µM. 3,300 tested, under 10 active. AID 743051;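 active = mean activation of the triplicate above a set limit carried over from the primary screen, none filed active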
Each line names hits and unclear results; the compound was inactive in the other large screens (follow-up assays come after a bar, where shown).

O=c1[nH]c(=O)n(C2CC(O)C(CO)O2)cc1Br (configuration not stated)	hcDAF-12 act 6.2, DAX1 inh-1 10.8, hgDAF-12 ag 15.5 (no result: Wee1 degr inh) | DAX1 inh confirm 17.5 | SF1 AF2mut Luc 6.8 | hgDAF12 ag 20.4 | LXRb DAF12 ctr inactive
CSc1ccc(NC(=O)C2(C)CCN2C(=O)Cc2ccc(C(C)(C)C)cc2)cc1 (configuration not stated)	none (no result: DAX1 inh-2, Wee1 degr inh)
COc1ccc(/C=C/c2nc(-c3ccccc3O)n[nH]2)cc1	hcDAF-12 act 6.5, DAX1 inh-1 4.6, hgDAF-12 ag 20.0 | DAX1 inh confirm 14.3 | SF1 AF2mut Luc 8.4 | hgDAF12 ag 18.0 | LXRb DAF12 ctr inactive
C[C@@H]1CN([C@H](C)CO)C(=O)CCCn2nncc2CO[C@H]1CN(C)S(=O)(=O)c1ccc(C#N)cc1	none (no result: Wee1 degr inh)
CC(C)CCNC(=O)C(C)N(Cc1ccc(F)cc1)C(=O)c1ccc(CN2CCCCC2)o1 (configuration not stated)	none (no result: hcDAF-12 act, ssDAF12 agonist, DAX1 inh-1, hgDAF-12 ag)
Cc1ccc2cc(CCNC(=O)c3cccs3)c(=O)[nH]c2c1C	DAX1 inh-1 5.6, hgDAF-12 ag 19 | DAX1 inh confirm 6.8 | SF1 AF2mut Luc 3.7 | hgDAF12 ag 18 | LXRb DAF12 ctr inactive
C/C(=N/NC(=O)c1sc(NS(=O)(=O)c2ccccc2)nc1C)c1ccc(F)cc1	none
Cc1cc(C)c2sc(NC(=O)C3=COCCO3)nc2c1	hcDAF-12 act 10.5, DAX1 inh-1 14.1, hgDAF-12 ag 20.5 (no result: Wee1 degr inh) | DAX1 inh confirm 9.5 | SF1 AF2mut Luc 4.3 | LXR ag inactive | hcDAF12 conf inactive | hgDAF12 ag 16.7 | LXRb DAF12 ctr inactive
Nc1c(C(=O)Nc2ccc(Cl)cc2)oc2ccccc12	hcDAF-12 act 21.7, ssDAF12 agonist 2.2, DAX1 inh-1 6.4, hgDAF-12 ag 20.3, DAX1 inh-2 4.3 | DAX1 inh confirm 15.2 | SF1 AF2mut Luc 10.8 | LXR ag inactive | hcDAF12 conf 15.7 | hgDAF12 ag 24.2 | LXRb DAF12 ctr inactive
C[C@@H](NS(=O)(=O)c1cc(Cl)ccc1F)[C@H](O)c1ccccc1	none (no result: Wee1 degr inh)
COc1ccc(-c2cc(C)nc3c(-c4ccccc4)cnn23)cc1	DAX1 inh-1 12, hgDAF-12 ag 14 | DAX1 inh confirm 15 | SF1 AF2mut Luc 7.8 | hgDAF12 ag inactive | LXRb DAF12 ctr inactive
CC1Cc2ccccc2N1C(=O)/C=C/c1cccc(F)c1 (configuration not stated)	DAX1 inh-1 6.1, hgDAF-12 ag 16.2 | DAX1 inh confirm 7.6 | SF1 AF2mut Luc 6.9 | hgDAF12 ag 15.5 | LXRb DAF12 ctr inactive
O=C(CSc1nnc(-c2cccnc2)o1)Oc1ccccc1	none
Cc1onc(-c2c(F)cccc2Cl)c1C(=O)OCC(=O)Nc1cccc(S(=O)(=O)N(C)C)c1	none (no result: Wee1 degr inh)
COC(=O)CCC1NC(=O)C(Cc2c[nH]c3ccccc23)NC(=O)C2CC(=O)OC(C)C(NC(=O)C(C)NC(=O)C3CCCN3C(=O)C3CCCN3C(=O)C(C)NC(C)=O)C(=O)NC(CC(C)C)C(=O)NC(CCCCNC(=O)CCC(C(=O)NC(Cc3ccc(O)cc3)C(=O)O)NC1=O)C(=O)NC(Cc1c[nH]c3ccccc13)C(=O)N1CCCC1C(=O)NC(CO)C(=O)N2 (configuration not stated)	none (no result: DAX1 inh-2, Wee1 degr inh)
Cc1ccc(NC(=O)Cc2noc3ccccc23)c(C)c1	none
CC(=O)Nc1nc(C2COc3ccccc3O2)cs1 (configuration not stated)	hcDAF-12 act 6.7, DAX1 inh-1 5.8, hgDAF-12 ag 13.9 | DAX1 inh confirm 11.3 | SF1 AF2mut Luc 5.1 | LXR ag inactive | hcDAF12 conf 6.1 | hgDAF12 ag 15.3 | LXRb DAF12 ctr inactive
O=C(Nc1cccc(-c2ccc(N3CCCCC3)nn2)c1)c1ccco1	ssDAF12 agonist 1.6, DAX1 inh-1 7.3, hgDAF-12 ag 16 (no result: Wee1 degr inh) | DAX1 inh confirm inactive | SF1 AF2mut Luc 3.0 | hgDAF12 ag 14 | LXRb DAF12 ctr inactive
COc1cnn(-c2ccc(C)cc2)c(=O)c1Br	none
O=C(NCCc1ccccn1)c1ccc(OC(F)F)cc1	DAX1 inh-1 5.4, hgDAF-12 ag 15.8 | DAX1 inh confirm 9.3 | SF1 AF2mut Luc 3.8 | hgDAF12 ag 14.9 | LXRb DAF12 ctr inactive
C[C@H](NS(=O)(=O)c1ccc(Cl)cc1)C(=O)OCC(=O)Nc1cc(S(=O)(=O)N2CCOCC2)ccc1Cl	DAX1 inh-1 7.7 (no result: Wee1 degr inh) | DAX1 inh confirm inactive | SF1 AF2mut Luc inactive
Cc1ccc(NC(=O)c2cc3ccccc3o2)nc1	hcDAF-12 act 13.8, ssDAF12 agonist 1.5, DAX1 inh-1 16.1, hgDAF-12 ag 18.9 (no result: Wee1 degr inh) | DAX1 inh confirm 17.1 | SF1 AF2mut Luc 9.9 | LXR ag inactive | hcDAF12 conf 14.1 | hgDAF12 ag 19.0 | LXRb DAF12 ctr inactive
O=C(NCc1ccco1)c1noc2c1CCCC2	none
O=C1C(=Cc2cccs2)CCc2ccccc21	hcDAF-12 act 9.4, ssDAF12 agonist 1.4, DAX1 inh-1 7.7, hgDAF-12 ag 18 (no result: DAX1 inh-2, Wee1 degr inh) | DAX1 inh confirm 12 | SF1 AF2mut Luc 6.2 | LXR ag inactive | hcDAF12 conf 8.7 | hgDAF12 ag 18 | LXRb DAF12 ctr inactive
Cc1ccc(C(=O)N/N=C\c2c(C)nn(-c3ccccc3)c2Cl)cn1	none
CN(C)c1ccc(/C=N\NC(=O)c2csnn2)cc1	hcDAF-12 act 6.5, ssDAF12 agonist 1.3, DAX1 inh-1 5.0, hgDAF-12 ag 17 | DAX1 inh confirm 12 | SF1 AF2mut Luc 6.1 | hgDAF12 ag 19 | LXRb DAF12 ctr inactive
COc1ccc2cc(CCC(C)=O)ccc2c1	DAX1 inh-1 5.2, hgDAF-12 ag 14 | DAX1 inh confirm 9.6 | SF1 AF2mut Luc 7.9 | hgDAF12 ag 16 | LXRb DAF12 ctr inactive
